Measured values published in PubChem BioAssay (NCATS).
Results filed as inconclusive are left out. Activity calls are given as the source filed them. The call rests on the fitted dose curve; in most records, active means well fitted curve in the direction sought with a large enough effect; inconclusive means small, poorly fitted or top-dose-only effect, or another doubt; inactive means no such curve, though single readings can be large; an effect the other way counts as inactive or inconclusive.

How the values were obtained:
[1] = qHTS of pediatric cancer cell lines to identify multiple opportunities for drug repurposing: Primary screen for DAOY cells (AID 1347090); further: nearly all actives have a fitted effect of over 55% in size;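 on activity change, negative = cytotoxic: series mostly up to about 46 µM; plate controls were DMSO for no effect and bortezomib for full effect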
Procedure, shortened: (§1)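 Eight- or eleven-point concentration series, 48 h treatment at 37 degrees C in growth media; readout CellTiter-Glo luminescence. Potency and efficacy were taken from the concentration-response curves.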

[2] = qHTS of pediatric cancer cell lines to identify multiple opportunities for drug repurposing: Primary screen for SJ-GBM2 cells (AID 1347091);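 on activity change, negative = cytotoxic: plate controls were DMSO neutral control for no effect and bortezomib for full effect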
Procedure, shortened: as §1

[3] = qHTS of pediatric cancer cell lines to identify multiple opportunities for drug repurposing: Primary screen for A673 cells (AID 1347092); further: nearly all actives have a fitted effect of over 45% in size; on activity change, negative = cytotoxic: on the % scale 0 is the no-effect control and ±100 the full control effect
Procedure, shortened: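 A673 cells (500-1,000 cells/well) were treated 48 hours at 37 degrees C with compounds at 11-point (0.78 nM to 46 µM) or 8-point (0.59 nM to 46 µM) dilutions. Viability read by CellTiter-Glo luminescence; concentration-response curves fitted.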

[4] = qHTS of pediatric cancer cell lines to identify multiple opportunities for drug repurposing: Primary screen for SK-N-MC cells (AID 1347093);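 on activity change, negative = cytotoxic: series mostly up to about 46 µM; plate controls were DMSO neutral control for no effect and bortezomib for full effect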
Procedure, shortened: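 Metabolically active cells were quantified by ATP-dependent luminescence (CellTiter-Glo, 15 min at room temperature) following 48 h treatment. Cells had been plated at 500-1,000 per well and settled for 5 h beforehand.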

[5] = qHTS of pediatric cancer cell lines to identify multiple opportunities for drug repurposing: Primary screen for BT-37 cells (AID 1347094);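 on activity change, negative = cytotoxic: series mostly up to about 57 µM; plate controls were DMSO for no effect and bortezomib for full effect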
Procedure, shortened: (§2)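 Luminescence from CellTiter-Glo served as readout of metabolically active cells after 48 h compound exposure. Titrations: MIPE 11-point, from 0.78 nM; NPC 8-point, from 0.59 nM (final). Concentration-response curves came straight from the primary screen.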

[6] = qHTS of pediatric cancer cell lines to identify multiple opportunities for drug repurposing: Primary screen for NB-EBc1 cells (AID 1347095);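 on activity change, negative = cytotoxic: plate controls were DMSO neutral control for no effect and bortezomib for full effect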
Procedure, shortened: as §2

[7] = qHTS of pediatric cancer cell lines to identify multiple opportunities for drug repurposing: Primary screen for U-2 OS cells (AID 1347096); further: nearly all actives have a fitted effect of over 50% in size;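 on activity change, negative = cytotoxic: plate controls were DMSO wells for no effect and bortezomib positive control wells for full effect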
Procedure, shortened: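 Cells (500-1,000/well) in growth media were settled 5 h at 37 degrees C, then given compounds for 48 h. Viability was read as CellTiter-Glo luminescence. Primary runs used MIPE at 11 points (0.78 nM-46 µM) and NPC at 8 points (0.59 nM-46 µM); follow-ups used 11 points.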

[8] = qHTS of pediatric cancer cell lines to identify multiple opportunities for drug repurposing: Primary screen for Saos-2 cells (AID 1347097); further: nearly all actives have a fitted effect of over 40% in size; on activity change, negative = cytotoxic: on the % scale 0 is the no-effect control and ±100 the full control effect
Procedure, shortened: as §2

[9] = qHTS of pediatric cancer cell lines to identify multiple opportunities for drug repurposing: Primary screen for SK-N-SH cells (AID 1347098); further: nearly all actives have a fitted effect of over 65% in size;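 on activity change, negative = cytotoxic: DMSO served as neutral control and bortezomib at 2.3 µM as positive control; on the % scale 0 is the no-effect control and ±100 the full control effect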
Procedure, shortened: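 Cells (500-1,000/well) rested 5 h, then received compounds for 48 h; metabolically active cells were measured by CellTiter-Glo luminescence. Final concentrations spanned up to 46 µM (MIPE, 11-point) or 0.59 nM-46 µM (NPC, 8-point) in primary screens, 11-point in follow-ups.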

[10] = qHTS of pediatric cancer cell lines to identify multiple opportunities for drug repurposing: Primary screen for NB1643 cells (AID 1347099); further: nearly all actives have a fitted effect of over 50% in size;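 on activity change, negative = cytotoxic: plate controls were DMSO neutral control for no effect and bortezomib positive control for full effect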
Procedure, shortened: as §2
Potency means the concentration at half of the fitted maximal effect.

CN(C)CCOc1cc(-c2cn[nH]c2)ccc1NC(=O)C1COc2ccccc2O1 (stereo not given)
active: Potency [3] 18700 nM | Potency [4] 8330 nM | Potency [8] 2960 nM | Potency [9] 10800 nM | Potency [10] 9350 nM
inactive: Potency [1] | Potency [2] | Potency [5] | Potency [6] | Potency [7]

CNC(=O)c1cc(Oc2ccc(NC(=O)Nc3ccc(Cl)c(C(F)(F)F)c3)c(F)c2)ccn1
active: Potency [1] 5900 nM | Potency [2] 8330 nM | Potency [3] 18700 nM | Potency [4] 2960 nM | Potency [5] 21700 nM | Potency [6] 5260 nM | Potency [7] 23500 nM | Potency [8] 16600 nM | Potency [10] 13200 nM

CO[C@H]1C=CO[C@@]2(C)Oc3c(C)c(O)c4c(O)c(c(C=NN5CCN(C)CC5)c(O)c4c3C2=O)NC(=O)C(C)=CC=C[C@H](C)[C@H](O)[C@@H](C)[C@@H](O)[C@@H](C)[C@H](OC(C)=O)[C@H]1C
inactive: activity change, negative = cytotoxic [1] -7.74% [at 9.22 µM] | activity change, negative = cytotoxic [2] 4.67% [at 9.22 µM] | activity change, negative = cytotoxic [3] 0.264% [at 9.22 µM] | activity change, negative = cytotoxic [4] -4.39% [at 9.22 µM] | activity change, negative = cytotoxic [5] -9.92% [at 11.5 µM] | activity change, negative = cytotoxic [6] -7.84% [at 9.22 µM] | activity change, negative = cytotoxic [7] -1.44% [at 9.22 µM] | activity change, negative = cytotoxic [9] -10.6% [at 11.4 µM]

CC(C)=CCCC(C)=CCCC(C)=CCCC(C)=CCCC(C)=CCCC(C)=CCCC(C)=CCCC(C)=CCCC(C)=CCO
inactive: Potency [1] | Potency [2] | Potency [3] | Potency [4] | Potency [5] | Potency [6] | Potency [7] | Potency [8] | Potency [9] | Potency [10]

O=C1C(CCC(O)c2ccc(F)cc2)C(c2ccc(O)cc2)N1c1ccc(F)cc1 (stereo not given)
inactive: Potency [1] | Potency [2] | Potency [3] | Potency [4] | Potency [5] | Potency [6] | Potency [7] | Potency [8] | Potency [9] | Potency [10]

CC(=O)OCC(=O)[C@@]1(O)CC[C@H]2[C@@H]3CCC4=CC(=O)C=C[C@]4(C)[C@@H]3[C@@H](O)C[C@@]21C
inactive: Potency [1] | Potency [2] | Potency [3] | Potency [4] | Potency [5] | Potency [6] | Potency [7] | Potency [8] | Potency [9] | Potency [10]

C[C@@H]1[C@H](O)[C@@H](C)C=CC=CC=CC=CC=CC=CC=C[C@H](O[C@@H]2O[C@H](C)[C@H](O)[C@H](N)[C@@H]2O)C[C@@H]2O[C@](O)(C[C@@H](O)C[C@@H](O)[C@H](O)CC[C@@H](O)C[C@@H](O)CC(=O)O[C@H]1C)C[C@H](O)[C@@H]2C(=O)O
active: Potency [3] 148 nM | Potency [4] 118 nM | Potency [10] 166 nM
inactive: Potency [1] | Potency [2] | Potency [5] | Potency [7] | Potency [8]

O=c1[nH]c(=O)n([C@H]2C[C@@H](O)[C@@H](CO)O2)cc1I
inactive: Potency [1] | Potency [2] | Potency [3] | Potency [4] | Potency [6] | Potency [7] | Potency [8] | Potency [9] | Potency [10]

CN1N=C(N)c2cn([C@@H]3O[C@H](COP(=O)(O)O)[C@@H](O)[C@@H]3O)c3ncnc1c23
active: Potency [1] 14800 nM | Potency [2] 7430 nM | Potency [3] 3720 nM | Potency [4] 4.2 nM | Potency [6] 1660 nM | Potency [8] 2090 nM | Potency [9] 21500 nM

CCNC(=O)c1noc(-c2cc(C(C)C)c(O)cc2O)c1-c1ccc(CN2CCOCC2)cc1
active: Potency [1] 235 nM | Potency [2] 332 nM | Potency [3] 148 nM | Potency [4] 52.6 nM | Potency [5] 137 nM | Potency [6] 296 nM | Potency [9] 152 nM | Potency [10] 105 nM

Cc1cnc(Nc2cccc(CN3CCOCC3)c2)nc1Nc1cccc(S(=O)(=O)NC(C)(C)C)c1
active: Potency [1] 14800 nM | Potency [2] 4180 nM | Potency [3] 5900 nM | Potency [4] 2640 nM | Potency [6] 4180 nM | Potency [8] 5260 nM | Potency [10] 8330 nM

COc1cc([C@@H]2c3cc4c(cc3[C@@H](O[C@@H]3O[C@@H]5CO[C@@H](C)O[C@@H]5[C@H](O)[C@@H]3O)[C@H]3COC(=O)[C@H]23)OCO4)cc(OC)c1O
active: Potency [1] 1480 nM | Potency [2] 590 nM | Potency [3] 1480 nM | Potency [4] 469 nM | Potency [6] 187 nM | Potency [8] 3320 nM

CC1(C)[C@H]2CC[C@]3(C)[C@@H](C(=O)C=C4[C@@H]5C[C@@](C)(C(=O)O)CC[C@]5(C)CC[C@]43C)[C@@]2(C)CC[C@@H]1O
inactive: Potency [1] | Potency [2] | Potency [3] | Potency [4] | Potency [5] | Potency [7] | Potency [8] | Potency [9] | Potency [10]

Cc1ccc(S(=O)(=O)Nc2nc3ccccc3nc2Nc2ccc3nsnc3c2)cc1
active: Potency [1] 407 nM | Potency [2] 57.5 nM | Potency [3] 1.3 nM | Potency [4] 51.2 nM | Potency [5] 37.6 nM | Potency [6] 645 nM | Potency [8] 45.7 nM

Cc1ccc(C(=O)N(CCCN)[C@@H](c2nc3cc(Cl)ccc3c(=O)n2Cc2ccccc2)C(C)C)cc1
inactive: Potency [7] | Potency [9]
active: Potency [1] 1.5 nM | Potency [2] 1 nM | Potency [3] 1 nM | Potency [4] 1.7 nM | Potency [6] 1 nM | Potency [8] 1 nM

CN(C)CCN(C)C(=O)c1ccc(NC(=O)Nc2ccc(-c3nc(N4CCOCC4)c4ccn(CC(F)(F)F)c4n3)cc2)cc1
active: Potency [1] 1480 nM | Potency [2] 105 nM | Potency [3] 2960 nM | Potency [4] 26.4 nM | Potency [5] 48.5 nM | Potency [6] 935 nM | Potency [8] 418 nM | Potency [9] 7640 nM | Potency [10] 418 nM
